Measured values taken from PubChem BioAssay AID1566 (Sanford-Burnham Center for Chemical Genomics, 2009).
In all, about 290,000 compounds went through this assay and about 1,800 (0.62%) were called active. No stated cut-off is given here; in the data, active means inhibition above about 50%; inactive means the rest. Only a selection was taken, and actives are over-represented in it overall.

Assay: NOD2 signaling inhibitors, cell-based, luminescence, uHTS, HEK293 (AID 1566)
Conditions: HEK293 NOD2/NF-kB luciferase reporter, at 4 µM, active compounds read high

Compound | inhibition
O=C(CCNC(=O)N1C[C@H]2C[C@@H](C1)c1cccc(=O)n1C2)Nc1cccc(Cl)c1 | 13.1% (inactive)
CC12CC[C@H]3[C@@H](CCC4(O)C[C@H](O)CCC34/C=N/NC(=O)c3ccccc3O)C1(O)CCC2C1=CC(=O)OC1 (stereo partly drawn) | 17.2% (inactive)
CC(C)c1oc(=O)cc2c1[C@@H](O)[C@H]1OC(=O)[C@@]3(C)C[C@@H](O)[C@@H](O)[C@@]2(C)C13 (stereo partly drawn) | 64.6% (active)
CCOc1ccc(-c2cc(C)[n+](CCc3ccc(OC)c(OC)c3)c(-c3ccc(OCC)cc3)c2)cc1 | 58.6% (active)
Cc1ccc2cccc(OC(=O)N(C)c3ccccc3)c2n1 | 5.1% (inactive)
CCc1ccc(OCC(=O)N2CCN(Cc3ccc4c(c3)OCO4)CC2)cc1 | -4.3% (inactive)
C=CCn1c(O)c(/C(C)=N/NC(=S)Nc2ccccc2)c(=O)[nH]c1=O | 10.8% (inactive)
CC(C)CNP(=S)(c1ccccc1)C(C)(C)C (stereo not drawn) | 10.7% (inactive)
CCOc1ccc(-c2cc(C)[n+](CCN3CCOCC3)c(-c3ccc(OCC)cc3)c2)cc1 | 21.6% (inactive)
CC(C)CCOP(N)(=O)Oc1ccccc1 (stereo not drawn) | -6.2% (inactive)
CCn1c(O)c(C=Nc2ccc(N3CCOCC3)cc2)c(=O)n(CC)c1=S | 22.7% (inactive)
COC(=O)c1nc(-c2ccc3c(n2)C(=O)C(N)=C(OC)C3=O)c(N)c(-c2ccc(OC)c(OC)c2O)c1C | 57.2% (active)
CC(=O)Nc1cc(C(=O)N2CCC3(CC2)OCCO3)ccc1S(=O)(=O)c1ccc(Cl)cc1 | 6.8% (inactive)
Clc1ccccc1NC1=NCCCS1 | -11.5% (inactive)
CC12CC[C@H]3[C@@H](CCC4(O)C[C@H](O)CCC34/C=N/NC(=O)c3ccccc3Cl)C1(O)CCC2C1=CC(=O)OC1 (stereo partly drawn) | 25.4% (inactive)
CCCNS(=O)(=O)c1ccc(OCC(=O)N2CCN(Cc3ccc4c(c3)OCO4)CC2)cc1 | 20.9% (inactive)
O=C(COc1ccc2ccc(=O)oc2c1)N1C[C@H]2C[C@@H](C1)c1cccc(=O)n1C2 | -2.7% (inactive)
O=c1cc(CN2CCNCC2)nc2sccn12 | 8.2% (inactive)
Cn1ncnc2c(=O)n(C)c(=O)nc1-2 | 45.4% (inactive)
CCNC(=O)[C@H]1O[C@@H](n2cnc3c(N)ncnc32)[C@H](O)[C@@H]1O | -24.1% (inactive)
O=C(c1ccc(N2CCCCCC2)c([N+](=O)[O-])c1)N1CCC2(CC1)OCCO2 | 73.2% (active)
O=c1c2ccccc2nc(/C=C/c2ccc(O)cc2)n1-c1ccccc1O | -2.5% (inactive)
N=C1C(c2ccccc2)=C(O)CN1Cc1ccco1 | 8.2% (inactive)
Cn1cccc1CN1CCN(C(=O)COc2ccccc2)CC1 | 16.7% (inactive)

Compound | inhibition
CCCCNS(=O)(=O)c1ccc(OCC(=O)N2CCN(Cc3ccc4c(c3)OCO4)CC2)cc1 | 51.1% (active)
COc1cc2c(cc1OC)C(C(=O)N(C)C1CCCCC1)C1CCCCN1C2=O (stereo not drawn) | 9.9% (inactive)
COC(=O)C(C)NC(=S)N1CC2C[C@@H](C1)Cn1c2cccc1=O (stereo partly drawn) | 14.9% (inactive)
CCC(=O)Nc1cc(C(=O)N2CCC3(CC2)OCCO3)ccc1S(=O)(=O)c1ccc(C)cc1 | 0.8% (inactive)
CC(Cc1ccccc1)NC(=O)Cc1ccc([N+](=O)[O-])cc1 (stereo not drawn) | 4.1% (inactive)
Cc1c(C(=O)Nc2ccccc2)cc(-c2ccccc2)n1CCCN1CCOCC1 | 8.6% (inactive)
CC(=O)OC1CC[C@]2(C#N)[C@H]3CC[C@]4(C)[C@H](C5C=CC(=O)O5)CCC4(O)C3CCC2(O)C1 (stereo partly drawn) | 75% (active)
COc1ccc(C2=NS(=O)(=O)N(C)C(C(=O)N3CCC4(CC3)OCCO4)=C2)cc1OC | 8.1% (inactive)
O=C(Cn1nc(Cc2cccnc2)c2ccccc2c1=O)N1CCC2(CC1)OCCO2 | 20.3% (inactive)
CCOc1ccc(-n2c(-c3cccs3)nc3ccccc3c2=O)cc1 | 21.3% (inactive)
Cc1oc(-c2cccs2)nc1CSCC(=O)N1CCC2(CC1)OCCO2 | 57.1% (active)
CC(Cc1ccsc1)NCc1cn[nH]c1-c1ccc(F)cc1F (stereo not drawn) | 10.2% (inactive)
COc1ccc(CNCCc2c(C)[nH]c3ccc(OC(F)(F)F)cc23)c(OC)c1 | 57.8% (active)
Cc1[nH]c2ccc(OC(F)(F)F)cc2c1CCNCc1ccc(Cl)cc1 | 2.1% (inactive)
COc1ccccc1/C=C1\C(=O)NC(=S)N(c2ccccc2)C1=O | 11.6% (inactive)
CC(=O)Nc1cc(C(=O)N2CCC3(CC2)OCCO3)ccc1S(=O)(=O)c1ccc(C)cc1 | 52.9% (active)
COc1ccc(CNCCc2ccc(Cl)cc2Cl)cc1 | -27.6% (inactive)
FC(F)(F)c1cccc(C2NCc3ccccc3-n3cccc32)c1 (stereo not drawn) | 9.8% (inactive)
Cc1ccc(N2C(=O)NC(=O)/C(=C\c3ccc([N+](=O)[O-])o3)C2=O)cc1 | 10.6% (inactive)
C=CCn1c(O)c(C(C)=NC2CC2)c(=O)[nH]c1=O | 4.6% (inactive)
NC(=S)c1cn(C2OC(CO)C(O)C2O)c2ncnc(N)c12 (stereo not drawn) | 69.1% (active)
CCOc1ccc(-c2cc(C)[n+](CCO)c(-c3ccc(OCC)cc3)c2)cc1 | 0.3% (inactive)
Cc1c(C(=O)N2CCC3(CC2)OCCO3)oc2ccc(S(=O)(=O)N3CCOCC3)cc12 | 9.5% (inactive)
C[n+]1c2ccccc2nc2ccc(NCCO)cc21 | 41.7% (inactive)
